Consider 17 compounds from PubChem BioAssay (NCATS).

Records with an inconclusive call do not appear. A number with no mark means an inactive call. Calls of active or inactive are those of the source. Calls follow the shape of the dose curve; as a rule, active = well fitted curve in the direction sought with a large enough effect; inconclusive = small, poorly fitted or top-dose-only effect, or another doubt; inactive = no such curve, though single readings can be large; an effect the other way counts as inactive or inconclusive.
% is scaled to controls: 0 for no effect and ±100 for the full control effect; potency is read from the fitted curve at half-maximal effect.

The first assay can be described thus: qHTS assay for small molecule disruptors of mitochondrial membrane potential screened against the NCATS CANVASS Library (AID 1347389). Also: nearly all actives have a fitted effect of over 60% in size. To be noted: HepG2 mitochondrial membrane potential, m-MPI red/green ratio, 1.5 h; series mostly up to 46.1 µM; activity change, negative = depolarization: at the top concentration. A digest of the protocol:
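HepG2 cells (2,000/well) plated overnight, then exposed to compounds in 11-point qHTS series for 1 h at 37C before 30 min Mito-MPS dye; depolarization read as fall in red aggregate (590 nm) to green monomer (535 nm) fluorescence.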
`CC1=CC2CC[C@@H]3[C@@H](C)C[C@H](C)[C@@H](C1)N23` (some centres not stated): the “activity change, negative = depolarization” value was 8.01%. Regarding `CC=C1CN(C=O)[C@H]2C[C@@H]1[C@@H](C(=O)OC)[C@@]13CCOC21Nc1ccccc13` (some centres not stated), the “activity change, negative = depolarization” value was 2.42%. As for `C[C@@H]1CC[C@@H](c2ccoc2)N2C[C@@]3(CC[C@@H]12)CS[C@@]1(CC[C@H]2[C@H](C)CC[C@@H](c4ccoc4)N2[C@@H]1O)C3`, the Potency was 13.2 µM (active). On to `CCN1C[C@]2(C)CC[C@@H](O)[C@]34C1[C@H](C[C@H]23)C12CCC(CC14)[C@](O)(CO)[C@H]2O` (some centres not stated), for which the “activity change, negative = depolarization” value was -3.95%.

Turning to `CO[C@@H](/C=C/CC/C=C/C(=O)O)[C@@H](O)[C@H](C)[C@@H](O)/C(C)=C/[C@H](C)C(=O)CCCC1CC(=O)NC(=O)C1`, the “activity change, negative = depolarization” value is 3.79%. The same measure, in the same setting: the result for `CCCC[C@@H]1CC[C@H]2CCCC(CCC)N12` (some centres not stated) reads 1.29%; that for `C[C@]12CC(O)C3[C@@H](CCC4C[C@@H](O)CC[C@@]43CO)[C@@]1(O)CCC2C1=CC(=O)OC1` (some centres not stated), 5.71%. For `CO[C@@H](/C=C/CC/C=C/C(=O)O)[C@@H](O)[C@H](C)/C=C(\C)[C@@H](O)[C@H](C)C(=O)CCCC1CC(=O)NC(=O)C1`, the “activity change, negative = depolarization” value was -2.93%.

In the case of `O=C(c1ccccc1O)c1[nH]c(Cl)c(Cl)c1-n1c(C(=O)c2ccccc2O)cc(Cl)c1Cl`, the Potency was 0.0933 µM (active). In the case of `CC[C@@H]1CN2CC[C@@]3(O)C(=Nc4cccc(OC)c43)[C@@H]2C[C@@H]1/C(=C\OC)C(=O)OC`, the “activity change, negative = depolarization” value is -7.63%. On the same count and under the same terms, the result for `c1ccc2c3c([nH]c2c1)CNCC3` reads 9.39%; that for `CNCCc1ccccc1`, 0.794%. As for `CCCCC[C@@H]1OC(=O)[C@@H](C)N(C)C(=O)[C@H](CCCCC)OC(=O)C(C)N(C)C(=O)[C@H](CCCCC)OC(=O)[C@@H](C)N(C)C(=O)[C@H](CCCCC)OC(=O)C(C)N(C)C1=O` (some centres not stated), the Potency was 4.17 µM (active).

`CO[C@H](c1ccccc1)[C@H]1NC(=O)C(C)NC(=O)C(C[C@@H](C)CO)N(C)C(=O)[C@@H](C(O)c2cn(C(C)(C)C3CO3)c3ccccc23)NC(=O)C(C(C)C=C(C)C)NC(=O)C(CC(C)C)N(C)C(=O)C(C(C)C)NC1=O` (some centres not stated): the “activity change, negative = depolarization” value was 3.64% [at 27.5 µM]. Still for that read-out and setting: next, `CC1=CC(=O)C2=C(C)C[C@H](O)[C@@H]3[C@H](OC(=O)[C@@H]3C)[C@@H]12`: 1.5%; `CCN1C[C@]2(C)CC[C@H](O)[C@]34C1C(C[C@H]23)[C@@]12CC[C@H](CC14)[C@](O)(COC(=O)c1ccc(OC)c(OC)c1)[C@H]2O` (some centres not stated): 13.5%. Same read-out and setting: the result for `CCC(=O)CCCCC[C@@H]1NC(=O)[C@H]2CCCCN2C(=O)[C@H]([C@@H](C)CC)NC(=O)[C@H](Cc2cn(OC)c3ccccc23)NC1=O` reads -19.1%.

The nature of the next assay: Secretion counterscreen for inhibitors of the SERCaMP assay screened against the NCATS CANVASS Library (AID 1347390).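 Also: light from luciferase secreted into medium read as a measure of general secretion.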 To be noted: SH-SY5Y constitutive GLuc secretion, luminescence, 20 h; series mostly up to 76.6 µM; activity change, negative = inhibition: at the top concentration. Summed up:
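SH-SY5Y cells with constitutively secreted GLuc reporter, 1000 cells/well, treated 20 h at 37C with compounds at 0.001 - 77 uM final; secreted luciferase read as luminescence after coelenterazine; Brefeldin A as positive control.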
In the case of `CC=C1CN(C=O)[C@H]2C[C@@H]1[C@@H](C(=O)OC)[C@@]13CCOC21Nc1ccccc13` (some centres not stated), the “activity change, negative = inhibition” value is 18.9%. Regarding `C[C@@H]1CC[C@@H](c2ccoc2)N2C[C@@]3(CC[C@@H]12)CS[C@@]1(CC[C@H]2[C@H](C)CC[C@@H](c4ccoc4)N2[C@@H]1O)C3`, the Potency was 12.2 µM (active).

Take `CCN1C[C@]2(C)CC[C@@H](O)[C@]34C1[C@H](C[C@H]23)C12CCC(CC14)[C@](O)(CO)[C@H]2O` (some centres not stated): the “activity change, negative = inhibition” value was 11.3%. On the same count and under the same terms, next, `CO[C@@H](/C=C/CC/C=C/C(=O)O)[C@@H](O)[C@H](C)[C@@H](O)/C(C)=C/[C@H](C)C(=O)CCCC1CC(=O)NC(=O)C1`: -4.42%; `C[C@]12CC(O)C3[C@@H](CCC4C[C@@H](O)CC[C@@]43CO)[C@@]1(O)CCC2C1=CC(=O)OC1` (some centres not stated): 18.7%.

For `CO[C@@H](/C=C/CC/C=C/C(=O)O)[C@@H](O)[C@H](C)/C=C(\C)[C@@H](O)[C@H](C)C(=O)CCCC1CC(=O)NC(=O)C1`, the “activity change, negative = inhibition” value is 26.7%. Turning to `O=C(c1ccccc1O)c1[nH]c(Cl)c(Cl)c1-n1c(C(=O)c2ccccc2O)cc(Cl)c1Cl`, the Potency is 19.3 µM (active).

Consider `CC[C@@H]1CN2CC[C@@]3(O)C(=Nc4cccc(OC)c43)[C@@H]2C[C@@H]1/C(=C\OC)C(=O)OC`, for which the “activity change, negative = inhibition” value was 29%. Same read-out and setting: the result for `c1ccc2c3c([nH]c2c1)CNCC3` reads 17.6%; that for `CNCCc1ccccc1`, -3.5%.

Take `CCCCC[C@@H]1OC(=O)[C@@H](C)N(C)C(=O)[C@H](CCCCC)OC(=O)C(C)N(C)C(=O)[C@H](CCCCC)OC(=O)[C@@H](C)N(C)C(=O)[C@H](CCCCC)OC(=O)C(C)N(C)C1=O` (some centres not stated): the “activity change, negative = inhibition” value is -54.6%. For the compound `CO[C@H](c1ccccc1)[C@H]1NC(=O)C(C)NC(=O)C(C[C@@H](C)CO)N(C)C(=O)[C@@H](C(O)c2cn(C(C)(C)C3CO3)c3ccccc23)NC(=O)C(C(C)C=C(C)C)NC(=O)C(CC(C)C)N(C)C(=O)C(C(C)C)NC1=O` (some centres not stated), the “activity change, negative = inhibition” value was 16.2% [at 45.8 µM]. With `CC1=CC(=O)C2=C(C)C[C@H](O)[C@@H]3[C@H](OC(=O)[C@@H]3C)[C@@H]12`, the “activity change, negative = inhibition” value is 41.6%. On to `CCN1C[C@]2(C)CC[C@H](O)[C@]34C1C(C[C@H]23)[C@@]12CC[C@H](CC14)[C@](O)(COC(=O)c1ccc(OC)c(OC)c1)[C@H]2O` (some centres not stated), for which the “activity change, negative = inhibition” value was -0.236%.

With `CCC(=O)CCCCC[C@@H]1NC(=O)[C@H]2CCCCN2C(=O)[C@H]([C@@H](C)CC)NC(=O)[C@H](Cc2cn(OC)c3ccccc23)NC1=O`, the “activity change, negative = inhibition” value was 205%.
